# Laboratory results from PubChem BioAssay (NCI).
# Values joined by “and” are separate entries in the source; they are usually repeats but may differ in a detail not shown here. Identical values can stand only once. About 83,000 compounds went through this panel and 20% of them were active in at least one assay; those are over-represented in the sample as a whole.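 Values shown are percent growth following 48 h exposure of cells in 96-well plates to a single concentration of compound; below 10 was considered active.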 Some structures have more than one record in an assay (separate samples or runs), and their calls can disagree. Active and inactive are the calls of the source.
# Tested on: MDA-MB-468 breast
# Test: NCI-60 one-dose screen, 48 h (100 = growth as untreated, 0 = no growth, -100 = all killed)
# Conditions: 10 µM unless noted
row,SMILES,growth
1,O=C1c2c(c3c4ccccc4[nH]c3c3ccc4ccccc4c23)C(=O)N1CCN1CCCCC1,-0.798% (active)
2,CC(C)CCC[C@@H](C)[C@H]1CC[C@H]2[C@@H](Nc3ccc(O)cc3)CCC[C@]12C,-13.8% (active)
3,C=C(C[C@](O)(C(=O)/C=C/c1ccc(Cl)cc1)C(=O)OC)c1ccccc1,69.5% (inactive)
4,O=C(/C=C/c1ccc(F)cc1)c1ccc(Nc2nc(NCCO)nc(Nc3ccc(Cl)cc3)n2)cc1,57.8% (inactive)
5,COC(=O)c1cccc2c1N(C)c1c(cccc1C(=O)OC)CC2,124% (inactive)
6,O=C(/C=C/c1ccc(F)cc1)N1CCN(C(=O)/C=C/c2ccc(C(F)(F)F)cc2)CC1,117% (inactive)
7,CCOc1ccc2c(c1)c(C)cc(C)[n+]2CC,9.85% (active)
8,COc1ccc2[nH]c(O)c(/C=c3/cc4c(c(-c5ccc(F)cc5)n3)=Nc3ccccc3-4)c2c1,67.4% (inactive)
9,C=C[C@@H]1C[C@H](O)Cc2ccccc2N1,123% (inactive)
10,O=C(Nc1cccc2[nH]c(C(F)(F)F)nc12)c1cc(Cl)ccc1Cl,15.1% (inactive)
11,COc1ccc(/C=C2\SC(=Nc3cc(C)[nH]n3)NC2=O)cc1,82.6% (inactive)
12,CCC1NC(=O)c2cc(S(N)(=O)=O)c(Cl)cc2N1 (stereo not given),107% (inactive)
13,COc1ccc2c(Nc3ccc(NS(C)(=O)=O)cc3)c3ccccc3nc2c1,-59.5% (active)
14,Cc1ccc(Cn2c(-c3nonc3N)nc3ccccc32)cc1,58.8% (inactive)
15,CCOC(=O)c1ccc(N2C(=O)C(Cl)(c3ccccc3)C2c2ccco2)cc1 (stereo not given),65.9% (inactive)
16,Ic1ccccc1-c1ccccc1,103% (inactive)
17,COC(=O)CCCCC1=CCC2C(=O)C=C(O)C2C1 (stereo not given),100% (inactive)
18,Cc1ccc(-c2nc(N3CCN(CC(=O)Nc4ccc(Cl)cc4)CC3)c3ccccc3n2)cc1,93.3% (inactive)
19,COc1cc(/C=C2\CN(C(=O)OC(C)(C)C)C/C(=C\c3ccc(O)c(OC)c3)C2=O)ccc1O,99.9% (inactive)
20,OCc1cnccc1NCCCOc1ccccc1,94.4% (inactive)

row,SMILES,growth
1,CCc1ccc(-c2nnc(COc3ccc(-c4nc5ccccc5[nH]4)cc3OC)o2)cc1,86.9% (inactive)
2,COc1ccc(-c2c(N)n[nH]c2-c2cc(OC)c3c(c2)OCCO3)cc1,71.7% (inactive)
3,NNc1ncnc2c1ncn2C1OC(CO)C(O)C1O (stereo not given),58.8% (inactive)
4,COc1cccc(Cn2c(-c3nonc3N)nc3ccccc32)c1,-12.2% (active)
5,C/C(=N\O)C1(O)CCCCC1,-9.98% (active)
6,O=S(=O)(O)c1cccnc1,124% (inactive)
7,COC(=O)CCC1=C(C)/C(=C/c2[nH]c(-c3ccc[nH]3)cc2OC)N=C1C,45.2% (inactive)
8,Cc1cc(O)c2c(c1)C(=O)C(c1c(C)cc3c(c1O)C(=O)C=CC3=O)=CC2=O,53.2% (inactive)
9,O=C(CO)C(O)C(O)C(O)C(O)CO (stereo not given),-18.1% (active) and 102% (inactive)
10,O=C1N/C(=N/N=C(c2ccccc2)c2ccccc2)S/C1=C\c1ccc(Br)cc1,103% (inactive)
11,CS(=O)(=O)Nc1cc(-c2ccc3ncc(C#N)c(NCc4ccccc4O)c3c2)cnc1Cl,-23.1% (active)
12,CC(=O)N1N=C(c2ccc(Cl)cc2)CC1c1c(C)nn(-c2ccccc2)c1N(C)Cc1ccccc1 (stereo not given),58.9% (inactive)
13,ONc1nc(NO)c2[nH]cnc2n1,47.6% (inactive)
14,COc1ccc(-c2cc(-c3ccc(Cl)cc3)nc(SCCCC(=O)NO)n2)cc1,-56.2% (active)
15,CS(=O)(=O)c1ccc(/C(=N/NC(N)=S)c2ccc(F)cc2)cc1,88.2% (inactive)
16,CN1c2ccccc2C(C)(C)C12C=Cc1cc(O)ccc1O2 (stereo not given),4.08% (active)
17,Cc1cccc(NC(=O)Nc2ccc(-n3cnc4cc(-c5ccc(O)cc5)ccc43)cc2)c1,38.4% (inactive)
18,CC1(C(=O)O)CCC(N)(C(=O)O)C1(C)C (stereo not given),115% (inactive)
19,CC1C2CCC(C2)C1COCCOCCO (stereo not given),102% (inactive)
20,C[C@]12CC[C@@H]3c4ccc(O)c([N+](=O)[O-])c4CC[C@H]3[C@@H]1CCC2=O,71% (inactive)
